In PubChem BioAssay (NCATS):
Results filed as inconclusive are left out. Entries that show only a call come without a potency. Activity calls are given as the source filed them. The call rests on the fitted dose curve; in most records, active means well fitted inhibition curve with a large enough effect; inconclusive means small, poorly fitted or top-dose-only effect; inactive means no such curve, though single readings can be large or run the other way.

Tested on: Zika virus NS2B-NS3 protease (linked construct)
Experiment: Primary screen NINDS Rhodamine qHTS for Zika virus inhibitors (AID 1347160); further: nearly all actives have a fitted effect of over 55% in size
Details: purified NS2B-NS3 protease, Rhodamine110 substrate fluorescence; series mostly up to 33.1 µM
In short: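 Purified linked NS2B-NS3 protease (NS2B hydrophilic domain joined to NS3 protease by flexible linker), 25 nM in 10 mM Tris-HCl pH 8.0, 0.01% Tween 20. Compounds titrated, 15 min preincubation at room temperature; 1.5 microM Rhodamine110 substrate, FITC fluorescence change over 15 min.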
Potency means the concentration at half of the fitted maximal effect.

SMILES	Potency
COc1cc(/C=C/C(=O)OC[C@H]2O[C@@H](OC3CC(C)=C(C(=O)O)C(C)(C)C3)[C@H](O)[C@@H](O)[C@@H]2O)cc(OC)c1O (some centres undefined)	inactive
COc1ccc(C(=O)OC2C3C=COC(OC4OC(CO)C(O)C(O)C4O)C3C3(CO)OC23)cc1OC (centres undefined)	inactive
CC(=O)OC1C(O)/C(C)=C\C2C(OC(=O)c3ccccc3)C(C)CC2(OC(C)=O)C(OC(C)=O)C(C)/C=C/C(C)(C)C1OC(C)=O (centres undefined)	inactive
CC1CC2(O)OC(=O)C3=C2C(CCC3)[C@@]12C[C@@H](c1ccoc1)OC2=O (some centres undefined)	inactive
CC1=CC2=C(C)C(=O)C(C)(O)C(O)C2CO1 (centres undefined)	inactive
CC(=O)OCC1=CCC2C(C)(C)CCCC2(C)C12CCC(C)(CC(=O)O)O2 (centres undefined)	inactive
CC(CC(C)O[C@@H]1O[C@H](CO)[C@@H](O)[C@H](O)[C@H]1O)OC(=O)/C=C/c1ccc(O)cc1 (some centres undefined)	12.6 µM (active)
O=C1C[C@@]2(C(=O)N1)C(=O)N(Cc1ccc(Br)cc1F)C(=O)c1cccn12	inactive
COCC1OC(OC(C)(C)C2CCC3(C)C=C(C4CCC5C4(C)CC(O)C4OC(C(C)(C)O)CCC45C)CCC3O2)C(NC(C)=O)C(O)C1O (centres undefined)	inactive
O=C(/C=C/N1C[C@@H]2C[C@@H]1CN2c1ccccn1)c1ccccc1O	inactive
CCOC(=O)CSc1nc2c(sc3ccccc32)c(=O)n1CCCN1CCCC1	inactive
CC[C@@H](Nc1c(Nc2cccc(C(=O)N(C)C)c2O)c(=O)c1=O)c1ccc(C)o1	inactive
C[C@@H]1O[C@@H](O[C@H]2[C@@H]3C=CO[C@@H](O[C@@H]4O[C@H](CO)[C@@H](O)[C@H](O)[C@H]4O)[C@@H]3[C@@]3(CO)O[C@@H]23)[C@H](O)[C@H](OC(=O)/C=C/c2ccc(O)c(O)c2)[C@H]1O	inactive
C=C1CC/C=C(/CO)C(=O)C[C@@H]2[C@@H]1C[C@@]2(C)COC(C)=O	inactive
CC1=C[C@H]2[C@@H](CC1=O)[C@H](C)C[C@H](O)[C@H]2C(C)C	inactive
CC(O)/C=C/C1(O)C(C)C(O)C(O[C@@H]2O[C@H](CO)[C@@H](O)[C@H](O)[C@H]2O)CC1(C)C (some centres undefined)	inactive
CC(=O)c1c(C)cccc1O[C@@H]1O[C@H](CO)[C@@H](O)[C@H](O)[C@H]1O	inactive
CC1=C2C(=O)C=C(CO)C2[C@H]2OC(=O)[C@H](C)[C@@H]2[C@@H](OC(=O)Cc2ccc(O)cc2)C1 (some centres undefined)	inactive
CC1=C(CC/C(C)=C/C(=O)O)[C@@]2(C)CCCC(C)(C)C2CC1=O (some centres undefined)	inactive
CC1OC(OC2C(OC3C(O[C@H]4CC[C@@]5(C)C(CC[C@]6(C)C5C(=O)CC5=C7CC(C)(C)CC(O)[C@]7(C)CC[C@]56C)C4(C)C)OC(C(=O)O)C(O)C3O)OCC(O)C2O)C(O)C(O)C1O (some centres undefined)	inactive

SMILES	Potency
CC1=C(CCC(C)O[C@@H]2O[C@H](CO)[C@@H](O)[C@H](O)[C@H]2O)C(C)(C)CC(O)C1 (some centres undefined)	inactive
CC1C(=O)OCC2=CC[N+]3([O-])CCC(OC(=O)C(C)(O)C1(C)O)C23 (centres undefined)	inactive
O=C(O)CCc1cccc(O)c1O[C@@H]1O[C@H](CO)[C@@H](O)[C@H](O)[C@H]1O	inactive
C[C@H]1[C@H](C)C[C@@H](C(=O)O)C2CC[C@]3(C)C(=CC[C@@H]4[C@@]5(C)CC[C@H](O)C(C)(C)[C@@H]5CC[C@]43C)[C@@H]21 (some centres undefined)	inactive
COc1cc(C(O)C2COC(c3ccc(OC4OC(CO)C(O)C(O)C4O)c(OC)c3)C2CO)ccc1O (centres undefined)	inactive
COC(=O)[C@]1(Cc2ccc(O)c(CC=C(C)C)c2)OC(=O)C(O)=C1c1ccc(O)cc1	inactive
C[C@]1(OC(=O)/C=C\c2ccc(O)cc2)C[C@@H](O)[C@]2(O)C=CO[C@@H](O[C@@H]3O[C@H](CO)[C@@H](O)[C@H](O)[C@H]3O)C12 (some centres undefined)	inactive
COc1cc(O)c(C(=O)O)c(CCc2ccccc2)c1	22.4 µM (active)
C[C@]12CC[C@@H]3c4ccc(O)cc4CC[C@H]3[C@@H]1C[C@@H](O[C@@H]1O[C@H](C(=O)O)[C@@H](O)[C@H](O)[C@H]1O)[C@@H]2O	inactive
CC1CCC2(C(=O)O)CCC3(C)C(=CCC4C5(C)C[C@@H](O)[C@@H](O)C(C)(CO)C5CCC43C)C2C1(C)O (some centres undefined)	inactive
CC(O)C(=O)/C=C/C=C/C(=O)OC1C=C2COC(=O)C2(O)C2(C)CCCC(C)(C)C12 (centres undefined)	inactive
C[C@@H]1O[C@@H](OC2C(O[C@H]3[C@H](O[C@H]4CC[C@@]5(C)C(CC[C@]6(C)C5CC=C5C7CC(C)(C)CC(O)[C@]7(C)CC[C@]56C)C4(C)C)O[C@H](C(=O)O)[C@@H](O)[C@@H]3O)OC(CO)C(O)C2O)[C@H](O)[C@H](O)[C@H]1O (some centres undefined)	inactive
C=C1[C@H](OC(C)=O)[C@H]2[C@@H](OC(C)=O)C(C)C[C@]2(OC(C)=O)C(=O)[C@H](C)/C=C/C(C)(C)C(=O)[C@H](OC(=O)C(C)C)[C@H]1OC(C)=O (some centres undefined)	inactive
C=C1C(=O)OC2CC(COC(=O)C(C)C)=C(C(C)CCCOC(C)=O)[C@@H](OC(C)=O)C12 (some centres undefined)	inactive
CC(C)c1ccc2c(c1)C(O)CC1C(C)(C(=O)O)CCCC21C (centres undefined)	inactive
CC(C)C1CCC(CO)=CC1/C=C(\CO)C(=O)OCC1(O)CCC(C(C)C)C2C=C(C(=O)O)COC(=O)C21 (centres undefined)	inactive
C=C1C[C@]23C[C@@]1(O)CC[C@H]2[C@@]12C=C[C@H](O)[C@@](C)(C(=O)O1)[C@H]2[C@@H]3C(=O)O	inactive
CO[C@H]1c2cc(C(C)C)c(O)c(O)c2[C@@]23CCCC(C)(C)C2[C@@H]1OC3=O (some centres undefined)	inactive
Cn1cc(CCn2cnc(-c3cnn(C)c3)c2-c2ccc(C#N)cc2)cn1	inactive
